# An excerpt weighted towards active compounds, which were near 5.7% of everything screened.
# MPTP inh – blocks calcium-induced mitochondrial swelling | isolated mouse mitochondria, Ca2+ swelling absorbance, 30 min | inhibition, % at 10 µM | 360,000 tested, 1.4% active;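 active = inhibition of 50% or more, scaled per plate between neutral and stimulator controls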;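 also: 0% = DMSO wells given calcium and 100% = 1 mM EGTA wells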
# FAS-TE inh – inhibitors of human fatty acid synthase thioesterase domain; P49327; recombinant FAS-TE, OMFH fluorogenic substrate, fluorescence endpoint; inhibition, % at 15 µM; 360,000 tested, 0.67% active; AID 602261;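 active = compounds whose normalised, plate-corrected inhibition of enzyme fluorescence in the single-dose primary screen is 50% or more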;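 also: 0% = DMSO with enzyme and 100% = substrate without enzyme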
# Myeloid diff 2 – promotes myeloid progenitor differentiation; AID 624256; 360,000 tested, 1% active; calls only at 10 µM; ER-HoxA9 myeloid progenitors, lysozyme-GFP differentiation, flow cytometry;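 active = normalized GFP-positive differentiation at or above the plate's own cutoff, the solvent-only control mean plus 3 SD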;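 also: cells exposed to compound for four days before flow analysis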
# NR3A LBD binder – modulators (binders) of human NR3A ligand-binding domain. NR3A LBD differential scanning fluorimetry, Tm shift; 0% = protein alone, 100% = glycine-bound protein. 340,000 tested, 2.5% active. Tm shift relative to glycine control, % at 25 µM;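 active = melting temperature shift of at least 10% of the positive control shift, at one fixed dose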
# rCAG RNA binder – r(CAG) repeat RNA binding. TO-PRO-1 dye displacement fluorescence. inhibition, % at 3 µM. 370,000 tested, 1.3% active. AID 651821;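 active = inhibition above the plate cutoff, the mean of all test compounds on that plate plus 3 SD, cut at about 35% in these data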;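 also: 0% = DMSO alone and 100% = 100 µM mitoxantrone as full dye displacement; higher means more dye released from RNA so lower well fluorescence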
# Myeloid diff – promotes myeloid progenitor differentiation; 2,300 tested, 2% active; AID 651706; shares compounds with Myeloid diff 2; ER-HoxA9 myeloid progenitors, GFP/Mac1 double-positive flow; calls only;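 active = share of green or green-and-red cells above 9 and 9% in run 1 or 4 and 3% in run 2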
# GFP autofluor – flagged as fluorescent in myeloid differentiation counter-screen; fluorescence response, % (test concentration not listed); ER-HoxA9 myeloid progenitors, no estrogen, GFP autofluorescence flow cytometry; vehicle wells 0%, positive control 100%; shares compounds with Myeloid diff 2; 2,300 tested, 7.4% active; AID 651707;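 active = over 5% cells positive for green fluorescent reporter, or over 2% positive for both it and APC stain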;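 also: range taken on the double positive population between DMSO and positive control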
# * = called active by the depositor; i = inactive; ? = inconclusive; . = no result shown; + = active, no number.
SMILES,MPTP inh,FAS-TE inh,Myeloid diff 2,NR3A LBD binder,rCAG RNA binder,Myeloid diff,GFP autofluor
CC(CNC(=O)C1CCCCC1)NC(=O)C1CCCCC1 (centres undefined),0,0,+,2,-2,i,0
Cc1cc(NC(=O)CSc2nc(C3CC3)nc3sc(C)c(C)c23)no1,-1,-5,i,1,0,i,2.7*
Cn1cc(Br)cc2nc(C(F)(F)F)nc1-2,-1,-9,+,-9,0,i,0
O=C(O)CCCN1C(=O)/C(=C\c2ccc(-c3nc4ccccc4s3)o2)SC1=S,36,8,+,0,27,i,0
Cc1nc2cc(Oc3nc(NCCN(C)C)nc4ccsc34)ccc2s1,0,-6,+,.,9,i,0
CC(C)NC(=O)c1sc2nc(-c3cccs3)cc(-c3cccs3)c2c1N,.,.,.,-5,6,.,.
O=C(N/N=C/c1ccncc1)c1cc([N+](=O)[O-])cc([N+](=O)[O-])c1O,-2,4,i,2,33,i,0
O=C(Nc1nccs1)C1CCCN(S(=O)(=O)c2cccc3cccnc23)C1 (centres undefined),-2,-1,i,-3,3,i,0
COc1ccc(-c2cscc2N)cc1,.,.,.,.,14,.,.
COc1ccc(/C=C2/SC(=S)N(CCC(=O)N3CCN(C)CC3)C2=O)cc1,0,-1,i,1,-1,.,.
O=C1CSC(=Nc2ccc(Cl)cc2)N1,0,-6,i,0,0,.,.
Cc1ccsc1/C=N/Nc1ccc(C(=O)O)cc1,1,0,i,1,1,.,.
CC1CC(C)(C)CC2(C1)NC(=O)N(CC(=O)Nc1ccc3c(c1)OCO3)C2=O (centres undefined),-1,-5,i,.,3,.,.
COCc1[nH]nc2c1C(c1ccccc1)NC2=O (centres undefined),.,.,.,.,2,.,.
C[C@H]1CN(C(=O)OC(C)(C)C)CCN1c1ccc(Br)c(C#N)c1,.,.,.,.,0,.,.
CCNc1nc(CN2CCOCC2)nc2sc3c(c12)CCC3,1,-6,i,-2,-4,.,.
CC1(C(=O)Nc2ccc3ccccc3c2)CCC(=O)N1CCc1c[nH]c2ccccc12 (centres undefined),2,15,i,.,7,.,.
COc1ccc(C(C)NC(=O)c2ccc([N+](=O)[O-])cc2)cc1OC (centres undefined),-2,-6,i,-2,-1,.,.
CC12CCC(C/C1=N/OC(=O)c1cccc([N+](=O)[O-])c1)C2(C)C (centres undefined),0,13,i,-1,-5,.,.
COc1ccc2c(c1)O/C(=C\c1ccco1)C2=O,3,2,i,1,11,.,.
CC(C)Nc1nc(NCCN2CCCC2)c2sc(-c3ccccc3)cc2n1,3,-11,+,.,6,i,0
CCN(CC)c1ccc(-n2c(O)c(C=C3N=c4ccccc4=N3)sc2=S)cc1,1,-11,i,-6,4,.,.
Cc1ccc(C(=O)N/C(=C\c2ccc(-c3cccc([N+](=O)[O-])c3)o2)C(=O)NCCCN(C)C)cc1,3,32,i,0,13,.,.
COC(=O)C1=C(C)N(Cc2ccc(Cl)cc2)C(=S)NC1c1ccc(Cl)cc1 (centres undefined),.,.,.,.,5,.,.
CC(=O)c1c(C)[nH]c(C(=O)NNC(=O)COc2cc(C)ccc2C(C)C)c1C,0,6,i,-2,-2,i,0
SMILES,MPTP inh,FAS-TE inh,Myeloid diff 2,NR3A LBD binder,rCAG RNA binder,Myeloid diff,GFP autofluor
CCN(C(=O)[C@@H](C)[C@@H](O)c1ccc(Cl)cc1)c1ccccc1,.,.,.,.,0,.,.
Cc1ccc(Cn2cc(CN3[C@H](C)COc4cc(Br)ccc4S3(=O)=O)nn2)cc1,.,.,.,.,-1,.,.
Cc1ccc(-c2csc(NC(=O)c3c(C)noc3C)n2)cc1,-1,5,+,-2,1,i,0
CCN(CC)C(=O)Oc1ccc2oc(=O)cc(-c3cc4cccc(OC)c4o3)c2c1,2,21,i,-14,6,.,.
CNc1ccccc1C(C)(C)c1cc(-c2cccc(Br)c2)no1,11,15,+,0,-4,i,81*
CCn1c(=O)c(=O)n(CC)c2cc(S(=O)(=O)Nc3cccc(OC)c3)ccc21,-2,5,+,0,1,i,0
O=C(O)c1ccc(-c2ccc(O)c(F)c2)cc1,0,-8,i,1,-1,i,0
Cc1cccc(N=CC=C2OC(C)(C)C(C)(C)O2)c1,1,-9,+,-1,-1,i,0
CN(C(=O)c1cc2sccc2n1C)C1CCCCC1,0,-1,+,-2,-5,i,0
CCC(=O)NC(=S)Nc1ccc(NC(=O)c2cccc([N+](=O)[O-])c2C)cc1,0,-9,i,-8,-2,.,.
C#CC[N+](CC)(CC)CC#Cc1ccccc1,1,-7,+,-1,2,+,4
COc1cc(C(=O)OCC(=O)NC(=O)NC2CCCCC2)cc(Cl)c1OC,-1,18,i,-10,-1,.,.
O=C(N[C@@H](Cc1cccnc1)C(=O)N1CCC[C@H]1C(=O)NCCc1ccccc1Cl)c1ccccc1,.,.,.,.,-1,.,.
CCOc1ccc(NC(=O)/C=C/c2ccc(OC)cc2)c([N+](=O)[O-])c1,4,-7,i,-16,1,i,0
COc1ccc(N2CCN(S(=O)(=O)c3ccc4c(c3)OCCO4)CC2)cc1,1,5,i,1,0,.,.
Nc1c(Cl)cc2c(c1Oc1ccccc1)C(=O)c1ccccc1C2=O,2,23,+,-13,16,i,0
CC(=O)Nc1ccc(-c2ccnc3c2CC(C(=O)NCc2ccco2)O3)cc1 (centres undefined),-1,-8,?,.,1,.,.
CC(C)(C)c1cc(C(=O)NN)n(Cc2ccc(F)cc2)n1,2,-2,i,0,5,.,.
Cn1c(SCC(=O)Nc2ccccc2Br)nnc1-c1cnccn1,-1,-8,i,0,-3,.,.
CCCCCCCCNS(=O)(=O)/C=C/c1ccccc1CNC(=O)OC(C)(C)C,.,.,.,.,2,.,.
CN(C(=O)[C@H]1O[C@@H](n2cnc(C(N)=O)n2)[C@H](O)[C@@H]1O)c1ccccc1,.,.,.,.,2,.,.
CCn1c(=NC(=O)CS(=O)(=O)c2ccc(C)cc2)sc2cccc(OC)c21,-1,17,i,3,1,i,0

# Screening results (PubChem BioAssay)
